Among the data in PubChem BioAssay (NCI) are growth inhibition values, retold here.

This is part of a sample that, as a whole, favours compounds with a hit. Of some 79,000 tested, about 15% had one in any assay. Active and inactive are the calls of the source. Cut-off read from the data, not from the text of the source: active = growth inhibition above about 70%; inactive = the rest. Where a SMILES comes first, the peptide text is derived from it. [ ]: non-standard residue; d: D form. The star is where a group is joined. ξ: configuration not given here. X15 = COc1ccc(C(N*)c2ccc(OC)cc2)cc1; NMeF = CN[C@@H](Cc1ccccc1)C(=O)O; NMeD = CN[C@@H](CC(=O)O)C(=O)O; NMeV = CN[C@H](C(=O)O)C(C)C; ξNMeV = CNC(C(=O)O)C(C)C; Boc = CC(C)(C)OC(=O)*; ξNMeA = CNC(C)C(=O)O; ξV = CC(C)C(N)C(=O)O

The nature of the first assay: NCI Yeast Anticancer Drug Screen. Data for the sgs1 mgt1 strain (AID 161).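 Note: 0% = growth of cultures given vehicle only.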 The note with it: S. cerevisiae sgs1 mgt1 strain, at 50.0 µM, hits give high values. The procedure, abridged:
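Mutant yeast exposed to compound; growth scored against vehicle-only wells.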
With `COCCOCOC(C)(C)[C@H](CCO)O[Si](c1ccccc1)(c1ccccc1)C(C)(C)C`, the growth inhibition is 37.6% (inactive).

On to `O=C(c1ccccc1)c1cccc2cccc(C(=O)c3ccccc3)c12`, for which the growth inhibition is -7.7% (inactive).

On to `CN(C)C(=O)OC1CCCCC1`, for which the growth inhibition was -18.8% (inactive).

For `COc1cc([N+](=O)[O-])ccc1N=Cc1cccs1`, the growth inhibition was 34% (inactive).

Regarding `CCCc1c(OC(=O)c2ccc([N+](=O)[O-])cc2)cccc1OC(=O)c1ccc([N+](=O)[O-])cc1`, the growth inhibition is 12.8% (inactive).

For `CN(/N=C/c1ccccc1)c1nnnn1-c1ccccc1`, the growth inhibition is -5.85% (inactive).

Take `CC(C)OP(=O)(OC(C)C)C([CH2][Sn]([CH3])([CH3])[Cl])P(=O)(OC(C)C)OC(C)C`: the growth inhibition was 0.45% (inactive).

With `Cc1cc(O)c(/C=N/c2nc(-c3ccc([N+](=O)[O-])cc3)cs2)c(=O)o1`, the growth inhibition is 40.8% (inactive).

As to `Cc1ccc(C)c2nc3c(C)ccc(C)c3cc12`, the growth inhibition was 13% (inactive).

Regarding `CC1(C)OS(=O)(=O)C=C1Br`, the growth inhibition was -4.15% (inactive).

As for `CCN(CC)CCNC(=O)c1c(C)cc(C)cc1C`, the growth inhibition is -0.3% (inactive).

As to `C(=N\c1oc(-c2ccccc2)c(-c2ccccc2)c1-c1ccccc1)/c1ccccc1`, the growth inhibition was -4.85% (inactive).

As for `CC(=O)C/C(C)=N\NC(=O)c1ccc([N+](=O)[O-])cc1`, the growth inhibition is 5.65% (inactive).

In the case of `CC(C)OC(=O)Oc1ccc(Cl)cc1Cl`, the growth inhibition is 10.1% (inactive).

Turning to `CCC(Cc1cnc2nc(N)nc(N)c2n1)c1ccc(C(=O)NC(CCC(=O)O)C(=O)O)cc1` (stereo not given), the growth inhibition was 1.8% (inactive).

With `CCOc1cc(/C=C2/C=C(c3ccc(OC)cc3)OC2=O)ccc1O`, the growth inhibition is 4.5% (inactive).

In the case of `COc1cccc2c1C(=O)c1c(O)c3c(c(O)c1C2=O)CC(O)(C(C)=O)CC3OC1CC(NC(=O)C(CCCCN)NC(=O)C(N)CCN)C(O)C(C)O1` (stereo not given), the growth inhibition is -0.5% (inactive).

In the case of `COc1ccc(C(NC(=O)C[C@@H](C(=O)N(C)C(C)C(=O)O)N(C)C(=O)[C@@H]2CCCN2C(=O)[C@H](C(C)C)N(C)C(=O)C(C(C)C)N(C)C(=O)[C@H](Cc2ccccc2)N(C)C(=O)C(NC(=O)OC(C)(C)C)C(C)C)c2ccc(OC)cc2)cc1` (stereo not given in full) (Boc-[ξV][NMeF][ξNMeV][NMeV]P[NMeD](X15)[ξNMeA]-OH), the growth inhibition is -20.9% (inactive).

As for `CCN(CC)c1cccc2c1C1(O)CCC3(CC21)OCCCCO3` (stereo not given), the growth inhibition was -57.3% (inactive).

In the case of `C=CCOC(=O)/C=C\C(=O)OCC=C`, the growth inhibition was 6.8% (inactive).

In the case of `O=C(CC1(O)C(=O)Nc2ccccc21)c1ccc(O)cc1O` (stereo not given), the growth inhibition was 12.1% (inactive).

With `O=C1NC=NC1c1ccccc1` (stereo not given), the growth inhibition was -9.9% (inactive).

`O=C(NO)Oc1cccc2ccccc12`: the growth inhibition was 0.25% (inactive).

For the compound `NCC(O)COCc1ccccc1` (stereo not given), the growth inhibition is -1.65% (inactive).

Take `CCOC(=O)CCCN(c1sc(C)c(-c2ccccc2)c1C(=O)OCC)S(=O)(=O)c1ccc(C)cc1`: the growth inhibition was -14.6% (inactive).

For the compound `O=C1OC(C(O)C(O)C(O)CO)C(O)C1O` (stereo not given), the growth inhibition is -11.7% (inactive).

As for `COc1cc(/C=N/N=C(\N)NO)cc(OC)c1OC`, the growth inhibition is 2.4% (inactive).

On to `O=c1oc2c(Cl)cc(Cl)cc2cc1-c1nc2ccccc2[nH]1`, for which the growth inhibition was 15.6% (inactive).

As for `Nc1nc(N)c(N=Nc2cc(Cl)c([N+](=O)[O-])cc2Cl)c(=O)[nH]1`, the growth inhibition was -10.9% (inactive).

For the compound `CCCCSc1nc2ccc(N=Cc3ccccc3O)cc2s1`, the growth inhibition was -4.45% (inactive).

For `C(=N\c1nc2ccccc2s1)/c1cccs1`, the growth inhibition is -14.8% (inactive).

For the compound `COC(=O)c1nc(N)nc(C(=O)OC)c1C(=O)c1ccc(Cl)c(Cl)c1`, the growth inhibition is -18.5% (inactive).

On to `[C-]#[N+]C1(c2ccccc2)C2CC3CC(C2)CC1C3` (stereo not given), for which the growth inhibition is -4.35% (inactive).

`Cc1ccc(S(=O)(=O)C/C(=N\Nc2ccc([N+](=O)[O-])cc2[N+](=O)[O-])c2ccccc2)cc1`: the growth inhibition is 17.6% (inactive).

Take `Cc1ccc(NC(=O)c2ccc(Cl)cc2)cc1`: the growth inhibition is 8.85% (inactive).

`COCCNC1CCC2(SCCS2)c2[nH]c3ccccc3c21` (stereo not given): the growth inhibition was 15.1% (inactive).

With `C[N+](C)(C)CC(=O)NC(=O)N/N=C\C(CC#N)CN(Cc1ccccc1)Cc1ccccc1` (stereo not given), the growth inhibition was 19.1% (inactive).

Regarding `COc1cc2c(cc1C)C1=C(C)C(=O)OC1[C@@H](O)[C@@H]2C` (stereo not given in full), the growth inhibition is 18.4% (inactive).

As for `COC1=C(c2ccccc2)P(=O)(Cc2ccccc2)C(C)C1` (stereo not given), the growth inhibition is 24.6% (inactive).

On to `COc1ccc(-c2cc(=O)c3c([nH]2)CCCC3)cc1`, for which the growth inhibition is -11.2% (inactive).

The next assay in a line: NCI Yeast Anticancer Drug Screen. Data for the cln2 rad14 strain (AID 165).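 Note: 0% = growth equal to vehicle treated cultures.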 The note with it: S. cerevisiae cln2 rad14 strain, at 50.0 µM, hits give high values. The procedure, abridged:
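Each compound was tested on cln2 rad14 yeast. Inhibition of growth was calculated against vehicle-exposed controls.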
As to `COCCOCOC(C)(C)[C@H](CCO)O[Si](c1ccccc1)(c1ccccc1)C(C)(C)C`, the growth inhibition was 91.6% (active).

With `O=C(c1ccccc1)c1cccc2cccc(C(=O)c3ccccc3)c12`, the growth inhibition is 6% (inactive).

On to `CN(C)C(=O)OC1CCCCC1`, for which the growth inhibition is -18.7% (inactive).

For the compound `COc1cc([N+](=O)[O-])ccc1N=Cc1cccs1`, the growth inhibition was 0.25% (inactive).

Regarding `CCCc1c(OC(=O)c2ccc([N+](=O)[O-])cc2)cccc1OC(=O)c1ccc([N+](=O)[O-])cc1`, the growth inhibition is 18.1% (inactive).

As to `CN(/N=C/c1ccccc1)c1nnnn1-c1ccccc1`, the growth inhibition is 33% (inactive).

On to `CC(C)OP(=O)(OC(C)C)C([CH2][Sn]([CH3])([CH3])[Cl])P(=O)(OC(C)C)OC(C)C`, for which the growth inhibition is 0.25% (inactive).

Consider `Cc1cc(O)c(/C=N/c2nc(-c3ccc([N+](=O)[O-])cc3)cs2)c(=O)o1`, for which the growth inhibition was 20.1% (inactive).

Turning to `Cc1ccc(C)c2nc3c(C)ccc(C)c3cc12`, the growth inhibition is -25.9% (inactive).

Take `CC1(C)OS(=O)(=O)C=C1Br`: the growth inhibition was -16% (inactive).

Regarding `CCN(CC)CCNC(=O)c1c(C)cc(C)cc1C`, the growth inhibition is -53.2% (inactive).

With `C(=N\c1oc(-c2ccccc2)c(-c2ccccc2)c1-c1ccccc1)/c1ccccc1`, the growth inhibition is 14.3% (inactive).

In the case of `CC(=O)C/C(C)=N\NC(=O)c1ccc([N+](=O)[O-])cc1`, the growth inhibition is 7.35% (inactive).

On to `CC(C)OC(=O)Oc1ccc(Cl)cc1Cl`, for which the growth inhibition is -47.2% (inactive).

Consider `CCC(Cc1cnc2nc(N)nc(N)c2n1)c1ccc(C(=O)NC(CCC(=O)O)C(=O)O)cc1` (stereo not given), for which the growth inhibition is -12.2% (inactive).

Regarding `CCOc1cc(/C=C2/C=C(c3ccc(OC)cc3)OC2=O)ccc1O`, the growth inhibition is -19.1% (inactive).

For the compound `COc1cccc2c1C(=O)c1c(O)c3c(c(O)c1C2=O)CC(O)(C(C)=O)CC3OC1CC(NC(=O)C(CCCCN)NC(=O)C(N)CCN)C(O)C(C)O1` (stereo not given), the growth inhibition was 12.8% (inactive).

In the case of `COc1ccc(C(NC(=O)C[C@@H](C(=O)N(C)C(C)C(=O)O)N(C)C(=O)[C@@H]2CCCN2C(=O)[C@H](C(C)C)N(C)C(=O)C(C(C)C)N(C)C(=O)[C@H](Cc2ccccc2)N(C)C(=O)C(NC(=O)OC(C)(C)C)C(C)C)c2ccc(OC)cc2)cc1` (stereo not given in full) (Boc-[ξV][NMeF][ξNMeV][NMeV]P[NMeD](X15)[ξNMeA]-OH), the growth inhibition was -7.45% (inactive).

For `CCN(CC)c1cccc2c1C1(O)CCC3(CC21)OCCCCO3` (stereo not given), the growth inhibition is -1.65% (inactive).

With `C=CCOC(=O)/C=C\C(=O)OCC=C`, the growth inhibition was -25.3% (inactive).

Consider `O=C(CC1(O)C(=O)Nc2ccccc21)c1ccc(O)cc1O` (stereo not given), for which the growth inhibition is 26.4% (inactive).

Take `O=C1NC=NC1c1ccccc1` (stereo not given): the growth inhibition was -24.8% (inactive).

For the compound `O=C(NO)Oc1cccc2ccccc12`, the growth inhibition was 6.75% (inactive).

In the case of `NCC(O)COCc1ccccc1` (stereo not given), the growth inhibition is -28.1% (inactive).

Take `CCOC(=O)CCCN(c1sc(C)c(-c2ccccc2)c1C(=O)OCC)S(=O)(=O)c1ccc(C)cc1`: the growth inhibition was -29.3% (inactive).

Regarding `O=C1OC(C(O)C(O)C(O)CO)C(O)C1O` (stereo not given), the growth inhibition was -40.2% (inactive).

Consider `COc1cc(/C=N/N=C(\N)NO)cc(OC)c1OC`, for which the growth inhibition was 6.35% (inactive).

For `O=c1oc2c(Cl)cc(Cl)cc2cc1-c1nc2ccccc2[nH]1`, the growth inhibition was 9.65% (inactive).

On to `Nc1nc(N)c(N=Nc2cc(Cl)c([N+](=O)[O-])cc2Cl)c(=O)[nH]1`, for which the growth inhibition is -7.15% (inactive).

As for `CCCCSc1nc2ccc(N=Cc3ccccc3O)cc2s1`, the growth inhibition was -17.7% (inactive).

Regarding `C(=N\c1nc2ccccc2s1)/c1cccs1`, the growth inhibition is -5.95% (inactive).

Take `COC(=O)c1nc(N)nc(C(=O)OC)c1C(=O)c1ccc(Cl)c(Cl)c1`: the growth inhibition is -5.05% (inactive).

As to `[C-]#[N+]C1(c2ccccc2)C2CC3CC(C2)CC1C3` (stereo not given), the growth inhibition was -16.9% (inactive).

In the case of `Cc1ccc(S(=O)(=O)C/C(=N\Nc2ccc([N+](=O)[O-])cc2[N+](=O)[O-])c2ccccc2)cc1`, the growth inhibition was 12.4% (inactive).

As for `Cc1ccc(NC(=O)c2ccc(Cl)cc2)cc1`, the growth inhibition is 3.3% (inactive).

Regarding `COCCNC1CCC2(SCCS2)c2[nH]c3ccccc3c21` (stereo not given), the growth inhibition is -14% (inactive).

In the case of `C[N+](C)(C)CC(=O)NC(=O)N/N=C\C(CC#N)CN(Cc1ccccc1)Cc1ccccc1` (stereo not given), the growth inhibition was 10.6% (inactive).

`COc1cc2c(cc1C)C1=C(C)C(=O)OC1[C@@H](O)[C@@H]2C` (stereo not given in full): the growth inhibition is 3.45% (inactive).

Consider `COC1=C(c2ccccc2)P(=O)(Cc2ccccc2)C(C)C1` (stereo not given), for which the growth inhibition was -9.1% (inactive).

Regarding `COc1ccc(-c2cc(=O)c3c([nH]2)CCCC3)cc1`, the growth inhibition was -16.8% (inactive).
